Shown are actives, neighbours in structure and some others; about 3% of the full set was active somewhere.
FBA Mtb inh – inhibitors of M. tuberculosis fructose-bisphosphate aldolase; P9WQA3; purified M. tuberculosis FBA, fluorescence read-out; inhibition, % at 1 µM; hit rate 2.3% among 360,000; AID 588726; in the data active means inhibition above about 27%;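 further: 0% = vehicle and 100% = reference inhibitor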
Target sequence (P9WQA3 whole entry, looked up): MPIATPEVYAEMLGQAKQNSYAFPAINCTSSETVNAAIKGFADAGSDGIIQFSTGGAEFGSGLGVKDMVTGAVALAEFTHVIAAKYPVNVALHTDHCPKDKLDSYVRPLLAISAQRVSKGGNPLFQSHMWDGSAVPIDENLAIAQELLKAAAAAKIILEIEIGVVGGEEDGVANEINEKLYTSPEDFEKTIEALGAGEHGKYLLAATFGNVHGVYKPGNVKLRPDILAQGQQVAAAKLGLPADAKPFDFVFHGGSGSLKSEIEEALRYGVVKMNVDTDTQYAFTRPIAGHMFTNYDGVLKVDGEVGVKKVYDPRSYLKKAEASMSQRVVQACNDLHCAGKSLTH
Vc quorum ag – induces V. cholerae light production without autoinducers | V. cholerae BH1578 lux reporter, luminescence, 6 h | activation, % at 18.7 µM | hit rate 0.16% among 350,000 | AID 588436; in the data active means activation mostly above about 9.7%, no sharp cut-off
GDH-TPI counter – GDH-TPI coupled enzyme inhibition counter-screen | inhibition, % at 4.8 µM | hit rate 1.2% among 360,000 | GDH-TPI coupled enzyme counterscreen, NADH absorbance | AID 588335; in the data active means inhibition above about 30%;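 further: 0% = DMSO wells and 100% = wells lacking the enzyme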
BioA inh – BioA (M. tuberculosis) enzyme inhibition; purified M. tuberculosis BioA enzyme, plate reader; inhibition, % at 9.99 µM; hit rate 0.096% among 360,000; in the data active means inhibition above about 40%
The depositor's hits bear a star; i = inactive; . = not tested or not shown; + = active, no number.

SMILES | FBA Mtb inh | Vc quorum ag | GDH-TPI counter | BioA inh
COc1cccc(-c2cc(C(=O)NCC3CCCO3)c3ccccc3n2)c1 (centres undefined) | -5.9 | i | 7.8 | 0.5
COc1cccc(/C=N/NC(=S)Nc2cccnc2)c1 | 1.6 | -0.2 | 7.1 | 0.5
Cn1cc(C(=O)N2CCCCCC2)c(=O)c2cc(S(=O)(=O)N3CCCCC3)ccc21 | -1.1 | i | 5.2 | 5.5
Cc1ccc(/C=N/Nc2nc(Cl)c(Cl)cc2Cl)s1 | 1.4 | i | 31.2* | -1.3
CN1CCN(C(=O)/C(=C/c2cn(S(=O)(=O)N(C)C)c3ccccc23)NC(=O)c2ccccc2Cl)CC1 | -1.5 | -0.3 | 2.2 | -1.9
COc1ccc(C2=CC(c3ccco3)n3ncnc3N2)cc1 (centres undefined) | 70.8* | i | 15.1 | .
O=C(C[C@@H]1C[C@@H]2c3cc(NC(=O)Nc4ccc(C(F)(F)F)cc4)ccc3O[C@@H]2[C@H](CO)O1)NC1CCCCC1 | . | . | . | -0.5
Cc1ccc(C(CC(=O)c2ccco2)SCCO)cc1 (centres undefined) | 0.8 | i | 32.8* | 0.9
CCOc1ccc2[nH]c(C(=O)N/N=C/c3ccc(OC)cc3)cc2c1 | 6.7 | i | 55.0* | -1.1
c1cn2c(-c3ccoc3)cncc2n1 | 26.0 | i | 2.6 | -2.0
N#Cc1nc(-c2cccc3ccccc23)oc1NCCN1CCOCC1 | 121.9* | -0.4 | 32.9* | 0.9
O=C1CC(N2CCN(c3ccc(C(=O)c4ccc(F)cc4)cc3)CC2)C(=O)N1 (centres undefined) | 1.9 | 0.7 | 47.6* | 0.5
O=Nc1c(O)ccc2cc(S(=O)(=O)O)ccc12 | -3.9 | -0.8 | 6.2 | -2.2
CC(C)(C)c1ccc(-c2nc(C#N)c(N3CCC(C(N)=O)CC3)o2)cc1 | 166.0* | -1.1 | 21.0 | 2.1
CS(=O)(=O)N1N=C(c2ccccc2)CC1c1cccs1 (centres undefined) | 0.9 | . | -1.2 | 1.0
C[C@H](CO)N1C[C@H](C)[C@H](CN(C)C(=O)NC2CCCCC2)Oc2ccc(NC(=O)CCC(F)(F)F)cc2C1=O | . | . | . | -0.1
O=C(N/N=C/c1ccc(Sc2ccccn2)o1)c1cc2ccccc2cc1O | -2.4 | -2.5 | 51.2* | -1.2
O=C(Nc1ccc(-c2nc3ncccc3o2)cc1)c1ccc(Br)o1 | 14.3 | 0.8 | 57.0* | -0.6
CC(/C=C/c1ccc2c(c1)OCO2)=N/NC(=O)c1ccncc1 | -3.4 | i | 47.5* | -0.4
O=c1c(-c2n[nH]c(=S)o2)cccn1Cc1ccccc1 | 17.4 | -0.6 | 24.0 | .
CCOc1ccc(/C=N/N(C)c2ccccc2)cc1OC | -0.5 | -0.7 | 32.8* | -1.2
C[C@H]1CN([C@@H](C)CO)C(=O)c2cc(NC(=O)Cn3cnnn3)ccc2O[C@@H]1CN(C)Cc1ccc(C(=O)O)cc1 | . | . | . | -1.0
COc1cc(C(=O)Nc2cccc(-c3cn4cccnc4n3)c2)cc(OC)c1OC | + | -0.3 | 7.9 | 3.1
Cc1ccc2ncc(NC(=O)c3ccc(F)cc3)c(=O)n2c1 | -1.0 | i | 33.0* | -1.3
CC(C)(OC(=O)c1cccs1)c1cc2ccccc2c(=O)o1 | 3.4 | i | 7.6 | -1.0
SMILES | FBA Mtb inh | Vc quorum ag | GDH-TPI counter | BioA inh
COc1cccc(S(=O)(=O)N[C@H]2CC[C@@H](CCNC(=O)Nc3cc(F)ccc3F)O[C@H]2CO)c1 | . | . | . | 0.9
Cc1ccn2c(=O)c(NC(=O)c3ccc4c(c3)OCO4)c(C)nc2c1 | -0.1 | i | 31.2* | -1.9
CCN(CC)c1ccc(C(=O)OCC(=O)NC(C)(C)C)cc1 | -2.1 | -0.6 | 56.8* | -0.7
Cc1cc(=O)oc2c3c(cc(OCC(=O)NCCN4CCOCC4)c12)OC(C)(C)CC3 | 191.3* | -0.4 | 16.7 | 2.0
CCC(=O)N1C[C@H](C)[C@H](OC)CN(C)C(=O)c2cc(NC(=O)COC)ccc2OC[C@H]1C | . | . | . | 0.6
Cc1ccc(S(=O)(=O)N[C@@H]2C=C[C@@H](CC(=O)NCCc3ccncc3)O[C@@H]2CO)cc1 | . | . | . | -3.6
COc1ccc(/C=C\C(=O)NCC(=O)N/N=C/c2ccc(O)cc2O)cc1 | 5.5 | -3.7 | 67.5* | -1.7
Cc1cc(C)cc(N(CC(=O)NC2CCCC2)C(=O)CCC(=O)Nc2cc(C)ccn2)c1 | -0.8 | -10.0 | 8.4 | 0.1
C[C@@H]1CN([C@H](C)CO)C(=O)Cc2cc(NC(=O)c3ccncc3)ccc2O[C@H]1CN(C)C(=O)Nc1ccc(C(F)(F)F)cc1 | . | . | . | 1.2
CN(C)S(=O)(=O)c1cccc(NC(=S)N/N=C/c2ccc(O)c(O)c2O)c1 | -4.6 | -0.4 | 32.1* | 1.9
Cc1c(C)c2c(OCC(=O)N[C@@H](C)C(=O)O)cc3c(c2oc1=O)CCC(C)(C)O3 | + | 0.6 | 5.7 | -1.7
CN1C[C@H](O)COC[C@@H]2O[C@@H](CC(=O)NC3CCC3)CC[C@H]21 | . | . | . | -0.6
CCc1ccc(/C=C2/SC(N3CCOCC3)=NC2=O)cc1 | -2.8 | i | 47.1* | .
COc1cccc2[nH]c3c(=O)[nH]cnc3c12 | 132.6* | i | 10.2 | -0.5
C[C@H]1CN([C@@H](C)CO)C(=O)Cc2cc(NS(=O)(=O)c3ccccc3)ccc2O[C@@H]1CN(C)Cc1ccc2c(c1)OCO2 | . | . | . | 2.9
CCOC(=O)N1CCN(C(=O)c2cccn3c(=O)c4cc(Br)ccc4nc23)CC1 | 15.6 | -1.4 | 6.8 | .
O=C(N/N=C\C=C\c1ccco1)c1cc(-c2ccc3ccccc3c2)n[nH]1 | -2.8 | 2.0 | 16.9 | .
CSC1=N/C(=C/c2cccnc2)C(=O)N1Cc1ccccc1 | 9.5 | -1.9 | 32.4* | 6.4
O=c1c2ccccc2nc(COc2ccccc2)n1/N=C/c1ccc(O)c(O)c1 | 4.2 | -0.4 | 33.8* | 0.7
O=C1N=C(N2CCOCC2)S/C1=C/c1cccs1 | -2.0 | -5.6 | 33.8* | 2.4
COCCNc1oc(-c2ccc(Cl)cc2)nc1C#N | + | -0.5 | 37.0* | -0.8
c1ccc2c(c1)NC1(CCCCCC1)n1c-2nc2ccccc21 | 160.7* | -0.3 | 11.7 | 1.6
CN(C)C(=O)c1cccc(-c2ccc([C@H]3[C@@H](CO)N4CCCCN(C(=O)C5CCCC5)C[C@@H]34)cc2)c1 | . | . | . | -2.9
Cc1coc2c(C)c3oc(=O)c(CCC(=O)NCCCN4CCCC4=O)c(C)c3cc12 | 9.5 | -0.4 | 6.2 | -0.8
Cc1cc(N2CCN(C(=O)c3ccoc3)CC2)n2nc(-c3ccccc3)cc2n1 | 1.6 | 1.1 | 8.1 | -1.3
SMILES | FBA Mtb inh | Vc quorum ag | GDH-TPI counter | BioA inh
C=C(C)Cn1c2ccc(NC(=O)NCc3ccccc3)cc2c(=O)n1C | 166.2* | i | -10.7 | -1.0
C[C@H]1CN([C@@H](C)CO)C(=O)c2cccc(NS(=O)(=O)c3ccc(F)cc3)c2O[C@H]1CN(C)Cc1ccccc1 | . | . | . | -0.5
Cc1ccc(OCC(=O)N/N=C/c2ccccc2)c([N+](=O)[O-])c1 | 2.3 | i | -1.3 | .
CCc1nnc2c(N(C)S(=O)(=O)c3ccc(C)cc3)nc3ccccc3n12 | 2.0 | i | -9.6 | .
c1ccc2c(c1)[nH]c1c(N3CCOCC3)ncnc12 | 13.2 | -0.3 | 20.0 | 2.3
CCOC(=O)c1ccc(-c2c(-c3ccccc3OC)oc3ccccc23)cc1F | 28.1* | i | 15.1 | 7.7
C[C@H](CO)N1C[C@H](C)[C@@H](CN(C)C(=O)Nc2ccc(C(F)(F)F)cc2)OCCCC[C@H](C)Oc2ccc(NS(=O)(=O)c3ccccc3)cc2C1=O | . | . | . | -3.0

Screens (PubChem BioAssay)
